{"source": "PubChem BioAssay (NCI)", "note": "The panel holds about 83,000 compounds, 20% with a hit somewhere; the sample as a whole holds those more often.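 Values shown are percent growth following 48 h exposure of cells in 96-well plates to a single concentration of compound; below 10 was considered active.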 Unmarked numbers belong to inactive results. Calls of active or inactive are those of the source.", "data": [{"tested_on": "MOLT-4 leukemia", "assay": "NCI-60 one-dose screen, 48 h (100 = growth as untreated, 0 = no growth, -100 = all killed)", "details": "10 µM unless noted", "values": [{"smiles": "COc1ccc(-c2nc(N=Nc3c(O)[nH]c4ccccc34)nc(N3CCOCC3)c2C#N)cc1", "growth": "80.8%"}, {"smiles": "COc1cc2nc(-c3ccc(C(F)(F)F)cc3)cc(OCCN3CCCC3)c2cc1OC", "growth": "74.2%"}, {"smiles": "NC(=S)N/N=C(/c1ccccc1)c1ccccc1N", "growth": "52.7%"}, {"smiles": "C=C(C)[C@@H]1CC[C@]2(C=O)CC[C@]3(C)[C@H](CC[C@@H]4[C@@]5(C)CCCNC(C)(C)[C@@H]5CC[C@]43C)[C@@H]12", "growth": "49.1%"}, {"smiles": "CCCNC(=O)Oc1ccc(/C(=C(\\C)c2ccccc2)c2ccc(OCCN3CCCCC3)cc2)cc1", "growth": "60.1%"}, {"smiles": "CCOC(=O)Oc1c(OC)cc(C(=O)O[C@@H]2C[C@@H]3CN4CCc5c([nH]c6cc(OC)ccc56)[C@H]4C[C@@H]3[C@H](C(=O)OC)[C@H]2OC)cc1OC", "growth": "7.97% (active)"}, {"smiles": "COc1ccc(OC)c(/C=C/[C@H]2O[C@@H](C)[C@H](O)[C@@H]2O)c1", "growth": "93.2%"}, {"smiles": "CCC(=O)c1ccc(O)c(OC)c1", "growth": "101%"}, {"smiles": "Clc1cc(Cl)cc(N2N=C(c3cccc(Nc4ccncc4)c3)CC2c2ccccc2)c1", "note": "(stereo not drawn)", "growth": "2.51% (active)"}, {"smiles": "Fc1cc(C2=NNC(c3ccc[nH]3)C2)ccc1-n1ccc(C(F)(F)F)n1", "note": "(stereo not drawn)", "growth": "77.5%"}, {"smiles": "Clc1nc(Nc2ccccc2)nc(Nc2ccccc2)n1", "growth": "86.3%"}, {"smiles": "Cn1c(=O)c2[nH]c(CCCc3nc4c([nH]3)c(=O)n(C)c(=O)n4C)nc2n(C)c1=O", "growth": "136%"}, {"smiles": "C=C1C(=O)O[C@H]2[C@H]1CC/C(COC(=O)NCCc1c[nH]c3ccc(Cl)cc13)=C\\CC[C@@]1(C)O[C@@H]21", "growth": "-6.88% (active)"}]}]}
